Measured values published in the supplement of paper PMC6555819.

Tests used:
Test in all cases: PBM binding z-score (relative to random genomic background probes); higher = stronger binding; sequences stand for … in GC…GCGATTGACAGCGTAGAATGAAGG
[1] = test system: FXR:RXRa (NR concentration 270 nM, RXRa partner concentration 90 nM)
Procedure, shortened: (§1)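 Regression normalization was applied to scanned fluorescence from custom Agilent 4×180K protein-binding microarrays. Before scanning, arrays were incubated 1 h with ligand-free nuclear receptor dimers, and binding was detected with antibodies against each partner (one per run). Binding z-scores use the random background probes as reference.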

[2] = test system: LXRa:RXRa (NR concentration 270 nM, RXRa partner concentration 90 nM)
Procedure, shortened: as §1

[3] = test system: LXRa homodimer (NR concentration 270 nM)
Procedure, shortened: as §1

[4] = test system: LXRb:RXRa (NR concentration 270 nM, RXRa partner concentration 90 nM)
Procedure, shortened: as §1

[5] = test system: LXRb homodimer (NR concentration 270 nM)
Procedure, shortened: as §1

[6] = test system: PPARa:RXRa (NR concentration 270 nM, RXRa partner concentration 90 nM)
Procedure, shortened: as §1

[7] = test system: PPARg:RXRa (NR concentration 180 nM, RXRa partner concentration 90 nM)
Procedure, shortened: as §1

[8] = test system: PPARg:RXRa 270nM:90nM, anti-RXR (NR concentration 270 nM, RXRa partner concentration 90 nM)
Procedure, shortened: as §1

[9] = test system: PPARg:RXRa 30nM:10nM, anti-RXR (NR concentration 30 nM, RXRa partner concentration 10 nM)
Procedure, shortened: as §1

[10] = test system: PPARg:RXRa 90nM:30nM, anti-RXR (NR concentration 90 nM, RXRa partner concentration 30 nM)
Procedure, shortened: as §1

[11] = test system: PPARg:RXRa DBDmut IVT, anti-RXR (DBD mutation: RXRa K156A/R161A, NR concentration 270 nM, RXRa partner concentration 90 nM)
Procedure, shortened: as §1

[12] = test system: PPARg:RXRa IVT, anti-PPARg (NR concentration 270 nM, RXRa partner concentration 90 nM)
Procedure, shortened: as §1

[13] = test system: PPARg DBDmut:RXRa IVT, anti-PPARg (DBD mutation: PPARg1 K132A/R137A, NR concentration 270 nM, RXRa partner concentration 90 nM)
Procedure, shortened: as §1

[14] = test system: PPARg DBDmut IVT, anti-PPARg (DBD mutation: PPARg1 K132A/R137A, NR concentration 270 nM)
Procedure, shortened: as §1

[15] = test system: PPARg homodimer (NR concentration 180 nM)
Procedure, shortened: as §1

[16] = test system: PXR:RXRa (NR concentration 270 nM, RXRa partner concentration 90 nM)
Procedure, shortened: as §1

[17] = test system: PXR homodimer (NR concentration 270 nM)
Procedure, shortened: as §1

[18] = test system: RARa:RXR (NR concentration 270 nM, RXRa partner concentration 90 nM)
Procedure, shortened: as §1

[19] = test system: RARa homodimer (NR concentration 270 nM)
Procedure, shortened: as §1

[20] = test system: RARb:RXRa (NR concentration 270 nM, RXRa partner concentration 90 nM)
Procedure, shortened: as §1

Sequence	PBM binding z-score [1]	PBM binding z-score [2]	PBM binding z-score [3]	PBM binding z-score [4]	PBM binding z-score [5]	PBM binding z-score [6]	PBM binding z-score [7]	PBM binding z-score [8]	PBM binding z-score [9]	PBM binding z-score [10]	PBM binding z-score [11]	PBM binding z-score [12]	PBM binding z-score [13]	PBM binding z-score [14]	PBM binding z-score [15]	PBM binding z-score [16]	PBM binding z-score [17]	PBM binding z-score [18]	PBM binding z-score [19]	PBM binding z-score [20]
GTACCAAGGTAAATAGGTCGTTGATGAGTAGGCG	0.0892	0.228	-0.0943	0.151	-0.264	1.73	1.37	1.34	0.667	0.78	1.71	2.84	0.778	0.523	0.489	0.181	0.0446	0.634	0.265	0.675
CTACAAAGGTGAACAAGGTCGTTGATTACTATTC	2.91	2.94	0.453	3.1	-0.0435	4.39	3.3	3.46	0.912	2.84	3.31	3.77	0.982	0.418	1.57	3.89	2.18	3.61	0.686	3.63
CCTACTGGGCCAAGGTAATTGATCAGTCAAAGCA	-0.458	-0.478	-0.526	-0.461	-0.835	0.508	0.767	1.22	0.0282	0.531	4.09	3.56	-0.62	-0.619	-0.616	-0.363	-0.674	0.0953	-0.936	0.0612
ACTATTAGTTGAGACGAGCGCAACCGATAGGTTG	-0.41	-0.534	-0.214	-0.638	-0.159	-0.642	0.477	-0.52	-0.422	-0.414	-0.504	-0.34	0.343	0.844	-0.155	-0.542	0.00515	-0.474	-0.207	-0.278
TCGAGTAGGTTAGTCGGGGCACTCAGCCAACATA	0.251	0.253	-0.0703	0.402	-1.06	0.681	0.103	0.749	0.995	0.753	2.29	2.16	-0.475	-0.114	0.481	0.0586	-0.241	0.247	-0.581	0.524
TCTTGTAGATCAATAGAGGTTAAGGAAGTGCGCT	1.25	2.42	0.324	1.5	-0.201	2.08	0.136	1.99	3.04	2.63	1.91	0.959	0.906	0.773	0.732	2.58	0.412	1.96	0.894	1.04
CGAACTAGGTCTTTGACAGGACAGTGAATAGTAA	-0.13	0.047	-0.136	-0.238	-0.525	0.769	0.674	0.585	0.162	0.43	4.79	3.63	0.956	0.308	0.0171	-0.285	-0.19	0.0375	-0.136	0.0398
